The full list was thinned out, with the strongest signals kept by preference.
Experiments:
Assay in all cases: glycan array binding signal (z-score within array); higher = stronger binding
Details in all cases: glycan notation: IUPAC condensed, linker removed
[1] = molecular target: Neu5Ac(a2-3)Gal(b1-3)GalNAc(b1-4)[Neu5Ac(a2-8)Neu5Ac(a2-3)]Gal(b1-4)Glc
In short: (§1)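 Glycan array data were curated from 3228 arrays in the Consortium for Functional Glycomics database and kept only where the protein sequence was available. Glycan names were converted to IUPAC-condensed notation, and columns mapping to the same glycan were averaged. The binding signal is a within-array Z-score, averaged across arrays of the same protein sequence at different concentrations or buffers and across linkers. Negative Z-scores can be read as non-binding.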

[2] = molecular target: Neu5Ac(a2-3)Gal(b1-3)GalNAc6S
In short: as §1

[3] = molecular target: Neu5Ac(a2-3)Gal(b1-3)GlcNAc(b1-2)Man
In short: as §1

[4] = molecular target: Neu5Ac(a2-3)Gal(b1-3)GlcNAc(b1-2)Man(a1-3)[Neu5Ac(a2-3)Gal(b1-3)GlcNAc(b1-2)Man(a1-6)]Man(b1-4)GlcNAc(b1-4)GlcNAc
In short: as §1

[5] = molecular target: Neu5Ac(a2-3)Gal(b1-4)GlcNAc(b1-2)Man(a1-3)[GlcNAc(b1-4)][Neu5Ac(a2-3)Gal(b1-4)GlcNAc(b1-2)Man(a1-6)]Man(b1-4)GlcNAc(b1-4)GlcNAc
In short: as §1

[6] = molecular target: Neu5Ac(a2-3)Gal(b1-4)GlcNAc(b1-2)[Neu5Ac(a2-3)Gal(b1-4)GlcNAc(b1-4)]Man(a1-3)[GlcNAc(b1-4)][Neu5Ac(a2-3)Gal(b1-4)GlcNAc(b1-2)[Neu5Ac(a2-3)Gal(b1-4)GlcNAc(b1-6)]Man(a1-6)]Man(b1-4)GlcNAc(b1-4)GlcNAc
In short: as §1

[7] = molecular target: Neu5Ac(a2-3)Gal(b1-4)GlcNAc(b1-3)[Neu5Ac(a2-3)Gal(b1-4)GlcNAc(b1-6)]GalNAc
In short: as §1

[8] = molecular target: Neu5Ac(a2-3)Gal(b1-4)GlcNAc6S
In short: as §1

[9] = molecular target: Neu5Ac(a2-3)Gal(b1-4)[Fuc(a1-3)]GlcNAc
In short: as §1

[10] = molecular target: Neu5Ac(a2-3)Gal(b1-4)[Fuc(a1-3)]GlcNAc(b1-6)[Gal(b1-3)]GalNAc
In short: as §1

[11] = molecular target: Neu5Ac(a2-3)Gal6S(b1-4)GlcNAc
In short: as §1

Neu5Ac(a2-8)Neu5Ac = molecular target: Neu5Ac(a2-8)Neu5Ac
In short: as §1

[12] = molecular target: Neu5Gc(a2-3)Gal(b1-3)GlcNAc
In short: as §1

B1: Cohesin-hDCIR (Homo sapiens) (protein)
chain: LDDLDAVRIKVDTVNAKPGDTVRIPVRFSGIPSKGIANCDFVYSYDPNVLEIIEIEPGDIIVDPNPDKSFDTAVYPDRKIIVFLFAEDSGTGAYAITKDGVFATIVAKVKEGAPNGLSVIKFVEVGGFANNDLVEQKTQFFDGGANVGDTTEPATPTTPVTTPTTTDDLDAASQKYSQLLEKKTTKELVHTTLECVKKNMPVEETAWSCCPKNWKSFSSNCYFISTESASWQDSEKDCARMEAHLLVINTQEEQDFIFQNLQEESAYFVGLSDPEGQRHWQWVDQTPYNESSTFWHPREPSDPNERCVVLNFRKSPKRWGWNDVNCLGPQRSVCEMMKIHLHHHHHH
glycan array binding signal (z-score) [1]: -0.554
glycan array binding signal (z-score) [2]: 1.41
glycan array binding signal (z-score) [3]: -0.373
glycan array binding signal (z-score) [4]: -0.312
glycan array binding signal (z-score) [5]: -0.66
glycan array binding signal (z-score) [6]: -0.508
glycan array binding signal (z-score) [7]: 0.114
glycan array binding signal (z-score) [8]: -0.518
glycan array binding signal (z-score) [9]: -0.342
glycan array binding signal (z-score) [10]: -0.187
glycan array binding signal (z-score) [11]: -0.608
glycan array binding signal (z-score) (Neu5Ac(a2-8)Neu5Ac): -0.297
glycan array binding signal (z-score) [12]: -0.174

Source: the supplement of paper PMC8728848
